In PubChem BioAssay (NCI) one finds growth data, which are given here for eight compounds.

About 83,000 compounds went through this panel and 20% of them were active in at least one assay; those are over-represented in the sample as a whole.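 Cells were grown in 96-well plates and exposed to the test compound at a single concentration for 48 hours; results are reported as percent growth, with values below 10 considered active.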 Unmarked numbers belong to inactive results. Calls of active or inactive are those of the source.

Holding throughout (assay): NCI-60 one-dose screen, 48 h (100 = growth as untreated, 0 = no growth, -100 = all killed)
For one test, the system named is HT29 colon. The conditions noted are these: 10 µM unless noted.
A further test deals with SNB-75 CNS. The following applies: 10 µM unless noted.
In a further test the test system is SNB-19 CNS. The conditions noted are these: 10 µM unless noted.
For the next test, the system named is U251 CNS. The conditions noted are these: 10 µM unless noted.
The next test concerns PC-3 prostate. The following applies: 10 µM unless noted.
A further test has as its system SK-MEL-5 melanoma. The following applies: 10 µM unless noted.
The test system of a further test is UACC-62 melanoma. The following applies: 10 µM unless noted.
For a further test, the system named is LOX IMVI melanoma. The following applies: 10 µM unless noted.
Another test deals with SK-MEL-28 melanoma. The conditions noted are these: 10 µM.
Another test has as its system SK-MEL-2 melanoma. The following applies: 10 µM unless noted.
The subject of a further test is EKVX NSCLC. The following applies: 10 µM unless noted.
A further test has as its system SN12C renal. The conditions noted are these: 10 µM unless noted.
Another test relates to UO-31 renal. The following applies: 10 µM unless noted.
The subject of another test is TK-10 renal. The following applies: 10 µM unless noted.
The next test deals with ACHN renal. The conditions noted are these: 10 µM unless noted.
A further test concerns CAKI-1 renal. The conditions noted are these: 10 µM unless noted.
The test system of another test is A498 renal. The conditions noted are these: 10 µM unless noted.
In another test the test system is CCRF-CEM leukemia. The conditions noted are these: 10 µM unless noted.
The test system of the next test is MOLT-4 leukemia. The following applies: 10 µM unless noted.
For a further test, the system named is SR leukemia. The following applies: 10 µM unless noted.

As for `O=Cc1c(OCc2cnnn2CC(=O)Nc2ccc(Cl)cc2)ccc2ccccc12`, the growth with HT29 colon is 107%; with SNB-75 CNS it was 81.3%; in the test on SNB-19 CNS, 93.8%; with U251 CNS it was 101%; in the test on PC-3 prostate it was 105%; in the test on SK-MEL-5 melanoma it was 100%. Further, the growth in the test with UACC-62 melanoma is 87%; with LOX IMVI melanoma, 99.5%; in the test with SK-MEL-28 melanoma, 102%; in the test on SK-MEL-2 melanoma, 102%; in the test with EKVX NSCLC, 96.6%; in the test on SN12C renal, 97.3%. Moreover, the growth with UO-31 renal is 73.2%; in the test on TK-10 renal it was 118%; in the test on ACHN renal it was 94.9%; with CAKI-1 renal, 94%; in the test with A498 renal it was 96.7%; in the test with CCRF-CEM leukemia, 110%. For the same compound, the growth in the test on MOLT-4 leukemia was 90.7%; with SR leukemia it was 90.5%.

As to `O=C(Nc1ccc(N2CCNCC2)cc1)c1[nH]ncc1Nc1cc(Oc2ccccc2)ncn1`, the growth in the test on HT29 colon was -59.7% (active); in the test on SNB-75 CNS, 49.1%; with SNB-19 CNS, 45.9%; in the test on U251 CNS it was 24.4%; in the test on PC-3 prostate, -60.3% (active); in the test on SK-MEL-5 melanoma, 22.8%. The growth is -5.09% (active) with UACC-62 melanoma; -81% (active) in the test on LOX IMVI melanoma; 46.9% with SK-MEL-28 melanoma; 72.3% in the test on SK-MEL-2 melanoma; 32.5% in the test with EKVX NSCLC; 2.47% (active) with SN12C renal. In addition, the growth in the test on UO-31 renal was -13.1% (active); in the test with TK-10 renal it was 49.5%; in the test on ACHN renal it was -99.1% (active); with CAKI-1 renal it was 18.4%; with A498 renal it was 40.6%; in the test with CCRF-CEM leukemia, -27.5% (active). In addition, the growth was -16% (active) in the test with MOLT-4 leukemia and 1.43% (active) in the test with SR leukemia.

For the compound `O=S(=O)(Nc1ncccn1)c1ccc(NC2Nc3nc4ccccc4nc3S2)cc1` (centres undefined), the growth in the test on HT29 colon was 106%; in the test with SNB-75 CNS it was 84.9%; in the test with SNB-19 CNS, 99.3%; in the test on U251 CNS it was 103%; in the test on PC-3 prostate it was 101%; with SK-MEL-5 melanoma, 98.7%. Besides, the growth in the test on UACC-62 melanoma is 93.7%; with LOX IMVI melanoma, 94.2%; in the test on SK-MEL-28 melanoma it was 98.7%; in the test on SK-MEL-2 melanoma, 106%; in the test on EKVX NSCLC it was 90.7%; in the test on SN12C renal, 97.7%. In addition, the growth with UO-31 renal is 78.5%; in the test on TK-10 renal it was 109%; in the test with ACHN renal it was 98.5%; in the test on CAKI-1 renal, 94%; with A498 renal it was 99.3%; in the test with CCRF-CEM leukemia, 104%. The growth with MOLT-4 leukemia is 99.7%; in the test on SR leukemia, 102%.

With `O=C(Cn1cc(COc2ncnc3c2cnn3-c2ccccc2)nn1)Nc1cccc2ccccc12`, the growth was 102% in the test on HT29 colon; 74.9% with SNB-75 CNS; 88.4% in the test on SNB-19 CNS; 96.7% in the test with U251 CNS; 95.8% with PC-3 prostate; 92.5% in the test on SK-MEL-5 melanoma. In addition, the growth with UACC-62 melanoma is 83.9%; in the test on LOX IMVI melanoma, 97.5%; in the test on SK-MEL-28 melanoma, 100%; in the test with SK-MEL-2 melanoma it was 113%; with EKVX NSCLC, 85.5%; in the test with SN12C renal, 96.8%. In addition, the growth with UO-31 renal was 99.8%; in the test with TK-10 renal, 108%; with ACHN renal it was 91%; with CAKI-1 renal it was 90.6%; in the test with A498 renal, 88.8%; in the test on CCRF-CEM leukemia, 96.6%. The values for the growth with MOLT-4 leukemia and in the test on SR leukemia were 94.8% and 101%, respectively.

As for `CC(=O)c1ccc(NC(=O)Nc2ccc(S(=O)(=O)Nc3ccc(Cl)nn3)cc2)cc1`, the growth in the test on HT29 colon is 111%; in the test with SNB-75 CNS, 86.4%; with SNB-19 CNS it was 95.8%; in the test with U251 CNS, 103%; in the test with PC-3 prostate it was 104%; with SK-MEL-5 melanoma, 100%. For the same compound, the growth was 92% in the test with UACC-62 melanoma; 99% in the test with LOX IMVI melanoma; 107% in the test on SK-MEL-28 melanoma; 108% in the test with SK-MEL-2 melanoma; 99% in the test on EKVX NSCLC; 97.9% with SN12C renal. The growth with UO-31 renal is 78.5%; with TK-10 renal it was 119%; in the test on ACHN renal it was 103%; in the test on CAKI-1 renal it was 93%; with A498 renal, 84%; with CCRF-CEM leukemia, 116%. In addition, the growth with MOLT-4 leukemia was 104%; with SR leukemia, 117%.

`O=C(Cn1cc(COc2ncnc3c2cnn3-c2ccccc2)nn1)Nc1ccccn1`: the growth is 110% with HT29 colon; 71.9% in the test with SNB-75 CNS; 90.8% with SNB-19 CNS; 95.7% in the test with U251 CNS; 90.3% in the test with PC-3 prostate; 92.3% with SK-MEL-5 melanoma. Besides, the growth in the test on UACC-62 melanoma was 80.8%; with LOX IMVI melanoma, 93.8%; with SK-MEL-28 melanoma, 97.3%; in the test on SK-MEL-2 melanoma, 101%; with EKVX NSCLC, 86.2%; in the test on SN12C renal, 94.6%. In addition, the growth with UO-31 renal is 62.7%; in the test on TK-10 renal, 115%; in the test with ACHN renal, 91.1%; in the test on CAKI-1 renal, 86.6%; in the test on A498 renal, 78.7%; with CCRF-CEM leukemia, 96.7%. Besides, the growth in the test on MOLT-4 leukemia is 89.9%; with SR leukemia it was 101%.

Consider `CNCCNc1nc2ccccc2c2c(=O)c3cc(OC)ccc3sc12`, for which the growth with HT29 colon was -33.3% (active); in the test with SNB-75 CNS it was 43.1%; in the test with SNB-19 CNS, 57.6%; in the test on U251 CNS, -19.6% (active); in the test with PC-3 prostate it was 14%; with SK-MEL-5 melanoma, 76.4%. Besides, the growth is 7.43% (active) with UACC-62 melanoma; -87.8% (active) in the test on LOX IMVI melanoma; 74.6% in the test with SK-MEL-28 melanoma; 75.2% in the test with SK-MEL-2 melanoma; 59.2% in the test on EKVX NSCLC; 66.3% in the test on SN12C renal. The growth was 41.1% with UO-31 renal; -15.1% (active) in the test on TK-10 renal; 35.4% in the test on ACHN renal; 48% in the test with CAKI-1 renal; 45.7% in the test on A498 renal; 2.47% (active) in the test on CCRF-CEM leukemia. Moreover, the values for the growth with MOLT-4 leukemia and in the test on SR leukemia were -28.8% (active) and 5.19% (active), respectively.

Take `COc1cccc(C(=O)Cn2cc(/C=C(\C#N)S(=O)(=O)c3ccccc3)c3ccccc32)c1`: the growth in the test with HT29 colon is 111%; in the test on SNB-75 CNS, 92.6%; with SNB-19 CNS it was 95.4%; in the test with U251 CNS it was 103%; in the test on PC-3 prostate it was 109%; in the test on SK-MEL-5 melanoma, 92.4%. The growth is 87.5% in the test with UACC-62 melanoma; 94.8% with LOX IMVI melanoma; 112% in the test with SK-MEL-28 melanoma; 85.9% in the test on SK-MEL-2 melanoma; 114% with EKVX NSCLC; 83.7% in the test with SN12C renal. Also, the growth in the test with UO-31 renal is 70.4%; in the test on TK-10 renal it was 106%; in the test on ACHN renal, 111%; in the test on CAKI-1 renal it was 118%; in the test on A498 renal it was -75.9% (active); in the test on MOLT-4 leukemia it was 103%. Also, the growth in the test on SR leukemia is 99.4%.
